These results are taken from PubChem BioAssay (EPA / NIEHS).

Some compounds were tested as several samples or in several runs, with calls that do not always agree. Activity calls are given as the source filed them. The calls were made as follows: active = hit-call score of the fitted dose curve at least 0.9, where 1 is the maximum; inactive = score below 0.9.

Test [1] can be described thus: ATG_E_Box_CIS: Attagene CIS-FACTORIAL HepG2 Assay for human Enhancer Box (E-box) (AID 2282936). The following applies: HepG2 E-box cis-reporter transcription, actives raise or lower the signal. The essentials: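 Transiently transfected HepG2, endogenous TF-driven reporters, 24 h dosing. Readout: RT-PCR plus capillary electrophoresis of fluorescent reporter fragments. Gain or loss of signal fitted bidirectionally against DMSO baseline.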

Test [2] in a line: ATG_M_61_CIS: Attagene CIS-FACTORIAL HepG2 Assay for M61 Transcription Factor (Internal Marker) (AID 2282937). The note with it: HepG2 Attagene CIS-FACTORIAL M61 internal marker reporter; actives raise or lower the signal. In outline: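 This endpoint serves as an internal background control within a multiplexed HepG2 cis-reporter panel. Cells are exposed for 24 h; reporter mRNA is amplified, fluorescently labelled and sized by capillary electrophoresis, with DMSO as negative control.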

Test [3] can be described thus: ATG_M_19_CIS: Attagene CIS-FACTORIAL HepG2 Assay for M19 Transcription Factor (Internal Marker) (AID 2282939). The note with it: HepG2 Attagene CIS-FACTORIAL M19 internal marker reporter; actives raise or lower the signal. The essentials:
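In this multiplexed cell assay, transiently transfected HepG2 reporter units report endogenous transcription-factor activity; after 24 hours of treatment, labelled reporter cDNA fragments are quantified by capillary electrophoresis and fitted bidirectionally against DMSO.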

Test [4] is described as follows: ATG_ERE_CIS: Attagene CIS-FACTORIAL HepG2 Assay for Estrogen Response Element (ERE) (AID 2282940). The following applies: HepG2 ERE cis-reporter, Attagene RNA transcript; actives raise or lower the signal. In outline: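 Measuring endogenous transcription factor output, the assay doses transfected HepG2 cells for 24 hours and quantifies reporter transcripts by fluorescent RT-PCR and capillary electrophoresis, with DMSO as baseline.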

The nature of test [5]: ATG_Ets_CIS: Attagene CIS-FACTORIAL HepG2 Assay for human Erythroblast Transformation Specific (ETS) (AID 2282941). The following applies: HepG2 ETS cis-reporter transcription; AC50: actives raise or lower the signal unless noted; outcome: actives raise or lower the signal unless noted. In outline: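 Cis-regulated reporter mRNA induction in HepG2 (transient transfection), 24 h exposure, RT-PCR plus capillary electrophoresis detection; DMSO serves as negative control and baseline.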

In test [6] the target is Hepatocyte nuclear factor 3-beta (Homo sapiens) (UniProt Q9Y261). Nature of the test: ATG_FoxA2_CIS: Attagene CIS-FACTORIAL HepG2 Assay for human Forkhead box A2 (FOXA2) (AID 2282942). The following applies: HepG2 cis-reporter transcription factor activity, 24 h; actives raise or lower the signal. In outline: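 Cells: HepG2, transient multiplex reporter transfection. Exposure 24 h. Detection: reporter-specific RT-PCR, fluorescent labelling, restriction digest, capillary electrophoresis. Analysis: bidirectional curve fit, DMSO as negative control.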

The nature of test [7]: ATG_FoxO_CIS: Attagene CIS-FACTORIAL HepG2 Assay for human Forkhead box O (FoxO) (AID 2282943). The note with it: HepG2 Attagene cis-reporter, FoxO element, mRNA; actives raise or lower the signal. The essentials:
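Read-out: fluorescence of 6-FAM-labelled reporter cDNA fragments resolved by capillary electrophoresis. Transiently transfected HepG2 cells were dosed for 24 h; activity fitted in both directions relative to DMSO controls.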

Test [8] can be described thus: ATG_GATA_CIS: Attagene CIS-FACTORIAL HepG2 Assay for human GATA Binding Protein (AID 2282944). The following applies: HepG2 GATA cis-element reporter, Attagene multiplex mRNA; actives raise or lower the signal. The essentials: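 Measures endogenous transcription factor-driven reporter mRNA in HepG2 cells transiently carrying cis-regulated constructs. 24 h dosing; RNA via oligo(dT) reverse transcription, PCR, HpaI digestion, capillary electrophoresis; fitted relative to DMSO.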

Test [9] can be described thus: ATG_GLI_CIS: Attagene CIS-FACTORIAL HepG2 Assay for human Zinc Finger Protein GLI1 (AID 2282945). The following applies: HepG2, Attagene cis-factorial reporter mRNA, GLI element; actives raise or lower the signal. The essentials: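 Transiently transfected HepG2 cells report endogenous transcription factor activity via cis-element-driven reporter units. After 24 h compound exposure, reporter mRNA was measured by RT-PCR with capillary electrophoresis; bidirectional fitting against DMSO baseline.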

The target in test [10] is Bile acid receptor (Homo sapiens) (UniProt Q96RI1). As to the kind of experiment: ATG_IR1_CIS: Attagene CIS-FACTORIAL HepG2 Assay for human Nuclear Receptor Subfamily 1 Group H Member 4 (NR1H4), IR1 submotif (AID 2282946). The following applies: IR1 reporter transcription, actives raise or lower the signal. The essentials: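 Fluorescence of capillary-separated, HpaI-digested RT-PCR reporter products gave IR1-element mRNA induction in HepG2 cells 24 h after dosing. Endogenous transcription factors drove the cis-regulated reporters; activity was fitted bidirectionally against DMSO.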

Test [11] in a line: ATG_GRE_CIS: Attagene CIS-FACTORIAL HepG2 Assay for human Glucocorticoid Response Elements (GRE) (AID 2282947). The following applies: HepG2 GRE cis-reporter, Attagene multiplex mRNA; AC50: actives raise or lower the signal unless noted; outcome: actives raise or lower the signal unless noted. The essentials:
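Read-out: fluorescent reporter-transcript fragments separated by capillary electrophoresis after RT-PCR. Transiently transfected HepG2 cells carrying cis-element-driven reporter units were dosed for 24 h; gain or loss of signal fitted against DMSO control.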

Test [12] in a line: ATG_ISRE_CIS: Attagene CIS-FACTORIAL HepG2 Assay for human Interferon Regulatory Factor 1 (IRF1) binding to an Interferon-Stimulated Response Element (ISRE) (AID 2282948). The note with it: HepG2 ISRE cis-reporter (Attagene), mRNA transcription readout; actives raise or lower the signal. The essentials:
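Multiplexed mRNA reporter readout in human liver HepG2 cells: cis-element-driven reporters transfected, compound added for 24 h, transcripts amplified, fluorescently labelled and sized by capillary electrophoresis; curve fitting bidirectional against DMSO.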

Test [13] is described as follows: ATG_M_32_CIS: Attagene CIS-FACTORIAL HepG2 Assay for M32 Transcription Factor (Internal Marker) (AID 2282949).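 Also: background control marker of the multiplexed CIS panel rather than a real target.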 The following applies: HepG2 Attagene cis-factorial M32 reporter, mRNA; actives raise or lower the signal. The essentials:
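Transient MRTU transfection of HepG2; 24 h compound treatment; TriZol RNA, oligo(dT) RT, reporter PCR, 6-FAM primer extension, HpaI cut, CE. Gain/loss of signal vs DMSO.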

A short description of test [14]: ATG_M_06_CIS: Attagene CIS-FACTORIAL HepG2 Assay for M06 Transcription Factor (Internal Marker) (AID 2282950). The following applies: HepG2 Attagene CIS-FACTORIAL M06 internal marker reporter; actives raise or lower the signal. In outline: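 One of many multiplexed endpoints: HepG2 reporter mRNA after 24 h dosing, detected by RT-PCR and capillary electrophoresis fluorescence; gain or loss of signal analysed against DMSO.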

Test [15] addresses Hypoxia-inducible factor 1-alpha (Homo sapiens) (UniProt Q16665). As to the kind of experiment: ATG_HIF1a_CIS: Attagene CIS-FACTORIAL HepG2 Assay for human Hypoxia Inducible Factor 1 (HIF1A) (AID 2282951). The following applies: HepG2 Attagene cis-factorial HIF1a reporter transcription; actives raise or lower the signal. The essentials: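 HepG2, transient cis-reporter library, 24 h dosing. RNA → RT (oligo dT) → PCR → 6-FAM primer extension → HpaI → CE. Bidirectional curve fit vs DMSO.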

Test [16] deals with Hepatocyte nuclear factor 6 (Homo sapiens) (UniProt Q9UBC0). Nature of the test: ATG_HNF6_CIS: Attagene CIS-FACTORIAL HepG2 Assay for human Hepatocyte Nuclear Factor 6 (HNF6) (AID 2282952). The note with it: HepG2 Attagene cis-factorial HNF6 reporter transcription; actives raise or lower the signal. The essentials:
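Endogenous factor activity read in transiently transfected HepG2 via promoter-regulated reporter transcripts. RNA harvested 24 h post-dosing, reverse-transcribed, PCR-amplified, FAM-labelled, HpaI-digested and resolved by capillary electrophoresis; fitted in both directions against DMSO.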

For test [17], the target named is Heat shock factor protein 1 (Homo sapiens) (UniProt Q00613). As to the kind of experiment: ATG_HSE_CIS: Attagene CIS-FACTORIAL HepG2 Assay for human Heat Shock Transcription Factor 1 (HSE) (AID 2282953). The note with it: HepG2 HSE cis-reporter, Attagene RNA transcription; actives raise or lower the signal. The essentials: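 Using HepG2 with transfected cis-driven reporter constructs, compound effects on endogenous factor activity are scored as reporter mRNA change at 24 h. Detection: RT-PCR, HpaI digestion, capillary electrophoresis; bidirectional fitting to DMSO.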

Test [18] in a line: ATG_MRE_CIS: Attagene CIS-FACTORIAL HepG2 Assay for human Metal Responsive Element (MRE) (AID 2282954). The note with it: HepG2 MRE cis-reporter transcription, Attagene multiplex; actives raise or lower the signal. In outline:
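RT-PCR/capillary electrophoresis readout of reporter mRNA, 24 h post-dosing, in HepG2 cells transfected with multiplexed cis-regulated reporter constructs. Gain or loss of signal fitted bidirectionally against DMSO baseline.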

Test [19] in a line: ATG_PBREM_CIS: Attagene CIS-FACTORIAL HepG2 Assay for human Phenobarbital-responsive Enhancer Module (PBREM) (AID 2282955). The note with it: HepG2 PBREM cis-reporter, Attagene multiplexed transcription; actives raise or lower the signal. The essentials:
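HepG2, transient MRTU transfection, 24 h dosing; RNA → oligo(dT) RT → PCR → 6-FAM extension → HpaI → CE. Bidirectional fit vs DMSO.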

The nature of test [20]: ATG_EGR_CIS: Attagene CIS-FACTORIAL HepG2 Assay for human Early Growth Response 1 (EGR1) (AID 2282938). The following applies: HepG2 Attagene CIS-FACTORIAL EGR reporter mRNA; actives raise or lower the signal. The essentials: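 HepG2, transient MRTU transfection (cis promoters), 24 h compound. RNA → RT (oligo-dT) → PCR → 6-FAM labelling → HpaI cut → CE fluorescence. Bidirectional fit, DMSO baseline.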

Chain of Hypoxia-inducible factor 1-alpha (Homo sapiens) (Q16665 whole entry, looked up): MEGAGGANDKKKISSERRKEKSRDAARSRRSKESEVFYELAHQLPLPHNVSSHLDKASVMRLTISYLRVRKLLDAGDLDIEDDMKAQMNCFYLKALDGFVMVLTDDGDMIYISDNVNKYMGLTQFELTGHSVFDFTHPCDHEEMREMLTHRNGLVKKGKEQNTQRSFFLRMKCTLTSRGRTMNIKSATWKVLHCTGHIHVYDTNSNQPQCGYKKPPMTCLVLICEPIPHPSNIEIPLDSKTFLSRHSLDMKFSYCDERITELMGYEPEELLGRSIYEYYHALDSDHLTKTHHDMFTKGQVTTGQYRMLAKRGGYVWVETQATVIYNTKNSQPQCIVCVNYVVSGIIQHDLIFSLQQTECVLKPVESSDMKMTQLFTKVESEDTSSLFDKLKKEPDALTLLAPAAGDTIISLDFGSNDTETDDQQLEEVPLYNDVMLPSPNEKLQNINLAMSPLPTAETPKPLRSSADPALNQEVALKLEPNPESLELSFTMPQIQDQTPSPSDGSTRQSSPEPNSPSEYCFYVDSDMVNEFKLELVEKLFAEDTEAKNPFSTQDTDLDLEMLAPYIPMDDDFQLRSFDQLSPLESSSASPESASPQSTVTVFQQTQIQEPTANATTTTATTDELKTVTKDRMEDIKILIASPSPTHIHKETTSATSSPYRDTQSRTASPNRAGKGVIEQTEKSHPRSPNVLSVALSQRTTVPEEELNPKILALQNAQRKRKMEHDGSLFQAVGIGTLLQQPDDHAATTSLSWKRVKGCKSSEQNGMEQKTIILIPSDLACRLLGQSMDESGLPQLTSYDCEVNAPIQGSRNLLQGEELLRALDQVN
Chain of Bile acid receptor (Homo sapiens) (Q96RI1 whole entry, looked up): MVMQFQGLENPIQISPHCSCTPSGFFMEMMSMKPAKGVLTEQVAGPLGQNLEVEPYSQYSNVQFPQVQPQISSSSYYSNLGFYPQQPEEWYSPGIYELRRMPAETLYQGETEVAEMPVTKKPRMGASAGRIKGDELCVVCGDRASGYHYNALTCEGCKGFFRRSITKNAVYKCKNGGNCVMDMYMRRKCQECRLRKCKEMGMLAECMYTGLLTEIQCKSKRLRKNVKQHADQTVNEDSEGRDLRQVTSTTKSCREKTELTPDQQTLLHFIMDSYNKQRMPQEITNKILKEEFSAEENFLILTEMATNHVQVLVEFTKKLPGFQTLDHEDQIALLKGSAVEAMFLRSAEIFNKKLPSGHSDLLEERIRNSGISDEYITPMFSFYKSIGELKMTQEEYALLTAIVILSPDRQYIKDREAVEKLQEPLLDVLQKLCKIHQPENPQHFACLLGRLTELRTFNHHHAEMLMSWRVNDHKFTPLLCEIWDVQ
Chain of Hepatocyte nuclear factor 3-beta (Homo sapiens) (Q9Y261 whole entry, looked up): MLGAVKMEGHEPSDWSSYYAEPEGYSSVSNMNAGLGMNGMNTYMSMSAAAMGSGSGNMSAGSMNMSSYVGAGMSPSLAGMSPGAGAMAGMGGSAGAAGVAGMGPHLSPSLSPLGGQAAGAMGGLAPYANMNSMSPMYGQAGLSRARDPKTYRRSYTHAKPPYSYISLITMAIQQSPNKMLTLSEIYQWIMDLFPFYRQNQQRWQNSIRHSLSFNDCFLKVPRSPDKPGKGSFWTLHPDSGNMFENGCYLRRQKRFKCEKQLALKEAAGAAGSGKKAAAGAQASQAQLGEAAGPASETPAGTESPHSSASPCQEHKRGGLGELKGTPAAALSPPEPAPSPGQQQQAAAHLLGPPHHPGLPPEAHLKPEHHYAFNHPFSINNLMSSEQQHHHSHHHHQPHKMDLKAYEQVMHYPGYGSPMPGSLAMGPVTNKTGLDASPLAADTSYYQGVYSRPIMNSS
Chain of Hepatocyte nuclear factor 6 (Homo sapiens) (Q9UBC0 whole entry, looked up): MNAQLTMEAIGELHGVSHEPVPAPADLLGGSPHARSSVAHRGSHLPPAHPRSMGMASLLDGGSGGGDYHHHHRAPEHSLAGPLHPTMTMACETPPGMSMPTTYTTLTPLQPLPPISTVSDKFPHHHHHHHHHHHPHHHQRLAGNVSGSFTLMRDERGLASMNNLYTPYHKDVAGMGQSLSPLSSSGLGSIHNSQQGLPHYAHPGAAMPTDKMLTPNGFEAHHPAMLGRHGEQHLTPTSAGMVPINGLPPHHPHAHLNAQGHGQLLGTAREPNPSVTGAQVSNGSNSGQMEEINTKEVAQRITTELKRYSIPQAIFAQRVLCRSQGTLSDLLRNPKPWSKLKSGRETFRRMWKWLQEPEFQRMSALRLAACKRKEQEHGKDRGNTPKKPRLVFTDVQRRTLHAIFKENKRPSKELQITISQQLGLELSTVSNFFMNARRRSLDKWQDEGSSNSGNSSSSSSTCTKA
Chain of Heat shock factor protein 1 (Homo sapiens) (Q00613 whole entry, looked up): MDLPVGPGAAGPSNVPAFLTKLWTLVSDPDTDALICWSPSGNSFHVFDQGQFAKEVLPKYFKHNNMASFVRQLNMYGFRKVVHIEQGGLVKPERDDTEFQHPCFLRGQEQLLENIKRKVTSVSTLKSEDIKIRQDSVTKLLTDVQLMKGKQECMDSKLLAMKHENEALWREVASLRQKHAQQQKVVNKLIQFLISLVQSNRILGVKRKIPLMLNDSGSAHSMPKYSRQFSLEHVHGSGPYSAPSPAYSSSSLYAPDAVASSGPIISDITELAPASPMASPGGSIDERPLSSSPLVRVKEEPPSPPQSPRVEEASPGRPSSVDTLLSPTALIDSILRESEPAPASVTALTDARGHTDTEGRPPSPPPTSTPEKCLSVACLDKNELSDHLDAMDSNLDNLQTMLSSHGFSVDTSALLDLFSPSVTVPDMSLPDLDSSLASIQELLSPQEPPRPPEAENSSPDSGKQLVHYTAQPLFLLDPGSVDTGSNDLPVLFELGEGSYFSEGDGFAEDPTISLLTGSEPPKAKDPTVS

For `Cn1sccc1=O`, the AC50 (usually the concentration giving half of the maximal activity seen) is 72.4 µM (active) in test [1]; 148 µM (active) in test [9]; 163 µM (active) in test [12]; 161 µM (active) in test [17]; 163 µM (active) in test [18]. In addition, the result in test [2], in test [3], in test [4], in test [5], in test [6] and in test [7] was inactive. Further, the result in [8], in test [10], in test [11], in [13], in test [14] and in test [15] was inactive. Further, the outcome in [16] and in test [19] was inactive.

With `Brc1ccc(Oc2ccc(Br)cc2Br)cc1`, the outcome in test [1], in test [2], in test [20], in [3], in test [5] and in [7] was inactive. The call in test [8], in [10], in test [11], in [12], in [13] and in test [14] was inactive. Moreover, the compound was called inactive in [15], in test [16], in [17], in test [18] and in [19].

For the compound `CCCCN(C)C`, the outcome in test [1], in test [2], in test [3], in test [4], in test [5] and in test [6] was inactive. For the same compound, the result in test [7], in test [8], in [9], in test [10], in test [11] and in test [12] was inactive. Moreover, the result in test [13], in test [14], in test [15], in test [16], in [17] and in test [18] was inactive. In addition, in test [19], the outcome was inactive.

`CCOC(C)=O`: the outcome in test [1], in [2], in test [3], in [4], in [5] and in test [6] was inactive. Also, the compound was called inactive in [7], in test [8], in [9], in test [11], in test [13] and in [14]. Moreover, the result in test [15], in test [16], in test [17], in test [18] and in test [19] was inactive. For the same compound, the AC50 in test [8] is 100 µM (active).
